Screening results deposited in PubChem by National Center for Advancing Translational Sciences (NCATS).
Tau fil binding: binders of human tau filaments; P10636; recombinant tau filaments, thioflavin S fluorescence, 15 h; filaments grown with octadecylsulfate alongside compound; Potency, µM (highest dose often 57.1 µM), inactives show at the top dose activity change, negative = inhibition; hit rate 2% among 71,000; AID 596;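 further: on the % scale 0 is the no-effect control and ±100 the full control effect; actives lower thioflavin S fluorescence by blocking filaments or displacing dye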
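Read-out: ThS fluorescence, 450 nm excitation/510 nm emission; lower signal marks blocked filament formation or displaced dye. Tau at 1 uM with 30 uM ODS, 10 uM ThS, 5 mM DTT, 100 mM NaCl, 10 mM HEPES pH 7.4; 15 h, 37 C.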
ALOX15 inhib: blocks human 15-lipoxygenase activity; purified 15hLO-1, xylenol orange hydroperoxide absorbance; Potency, µM (doses to about 57.1 µM), inactives show at the top dose activity change, negative = inhibition, actives largely listed as inhibitors; hit rate 1.4% among 74,000; AID 887; further: on the % scale 0 is the no-effect control and ±100 the full control effect; nearly all actives have a fitted effect of over 55% in size
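Hydroperoxide formed from arachidonic acid (50 uM) by purified human 15hLO-1 (40 nM) oxidizes ferrous iron, and the ferric-xylenol orange complex is read at 573 versus 405 nm. Compounds were preincubated 15 min; reaction ran 6 min at room temperature.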
Bst PK mod: modulators of Bacillus stearothermophilus pyruvate kinase; Potency, µM; hit rate 1.2% among 51,000; purified pyruvate kinase, luminescence ATP production; ribose 5-phosphate activator present at AC10; in the data active means potency below about 11 µM; inconclusive means mostly about 12 µM to 25 µM;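 the screen sought inhibitors and activators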;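 further: scaled between full activation by ribose 5 phosphate and full inhibition by luteolin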
TSHR agonist: TSH receptor (human) agonism; P16473; hit rate 0.48% among 73,000; Potency, µM (highest dose often 57.1 µM), for the others: at the highest dose activation, hits mostly activators; HEK293-CNG-TSHR cells (CNG channel as cAMP sensor), membrane potential dye, cAMP; active means well fitted activation curve with a large enough effect in the main read-out, with a control signal flat, not every such curve was filed as active; inconclusive means small, poorly fitted or top-dose-only effect, or a change in a side signal; inactive means no such curve, though single readings can be large or run the other way; % of control where 0% means no effect;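 further: the control signal comes from parental cells without the receptor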
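HEK 293 cells stably expressing TSHR and a cAMP-gated CNG channel; parental CNG-only cells as counterscreen. Cells preloaded 60 min with membrane potential dye plus 100 uM RO 20-1724, then compound 30 min; fluorescence read at 590 nm.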
HEK293 cAMP ctrl: parental HEK293 cAMP activation (counter-screen). parental HEK293 CNG cAMP sensor, membrane potential fluorescence. Potency, µM (titrated, usually from 57.1 µM), inactives show at the top dose activation, actives largely listed as activators. hit rate 2.5% among 73,000; further: % of control where 0% means no effect; nearly all actives have a fitted effect of over 55% in size
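Parental HEK 293 cells stably expressing a cAMP-gated CNG channel were loaded with membrane potential dye containing 100 uM RO 20-1724 for 60 min. Compound added for 30 min; depolarization read as fluorescence intensity at 590 nm.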
Luciferase inh: blocks Photinus pyralis firefly luciferase activity | P08659 | purified firefly luciferase, luminescence, 8 min | Potency, µM (top dose mostly 57.1 µM), without a hit: at the top dose activity change, negative = inhibition, hits mostly inhibitors | hit rate 2.2% among 72,000 | AID 411; further: on the % scale 0 is the no-effect control and ±100 the full control effect; nearly all actives have a fitted effect of over 40% in size
Target sequence (P08659 whole entry, looked up): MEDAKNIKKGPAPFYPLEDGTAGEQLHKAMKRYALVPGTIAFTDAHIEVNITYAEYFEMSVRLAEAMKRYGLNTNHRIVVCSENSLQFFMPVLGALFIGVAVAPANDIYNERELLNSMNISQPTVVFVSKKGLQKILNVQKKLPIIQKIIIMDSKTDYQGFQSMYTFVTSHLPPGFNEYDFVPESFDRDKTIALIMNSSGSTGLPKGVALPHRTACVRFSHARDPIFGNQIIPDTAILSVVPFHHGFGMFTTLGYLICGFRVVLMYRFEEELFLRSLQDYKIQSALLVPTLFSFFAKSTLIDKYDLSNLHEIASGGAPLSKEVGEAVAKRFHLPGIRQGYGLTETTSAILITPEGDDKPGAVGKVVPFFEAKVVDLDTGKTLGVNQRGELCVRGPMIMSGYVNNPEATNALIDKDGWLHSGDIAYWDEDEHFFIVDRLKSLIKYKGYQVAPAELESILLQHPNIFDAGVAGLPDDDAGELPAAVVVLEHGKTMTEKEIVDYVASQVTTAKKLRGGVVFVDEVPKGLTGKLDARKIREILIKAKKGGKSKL
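Luminescence read-out after 8 min at room temperature; enzyme reaction used luciferin plus 10 uM ATP (linear range) in imidazole buffer pH 7.2 with KCl, MgCl2, Tween 20 and BSA. Each sample was run as a titration.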
Numbers without * were called inactive; i = inactive; u = inconclusive; x = not tested or not shown; [ ] = another dose, or the depositor's remark. Rows were chosen to be rich in hits. Some 7.8% of all compounds tested hit in one or more screens of this group. Unless noted, the call rests on the fitted dose curve; in most records, active means well fitted curve in the direction sought with a large enough effect; inconclusive means small, poorly fitted or top-dose-only effect, or another doubt; inactive means no such curve, though single readings can be large; an effect the other way counts as inactive or inconclusive. Potency means the concentration at half of the fitted maximal effect.

SMILES	Tau fil binding	ALOX15 inhib	Bst PK mod	TSHR agonist	HEK293 cAMP ctrl	Luciferase inh
CC1(C)O[C@H]2O[C@@H]([C@H](O)CON3C(=O)c4ccccc4C3=O)[C@H](O)[C@H]2O1	x	2%[11.4 µM]	x	1%[11.4 µM]	5%[11.4 µM]	0%[11.4 µM]
C/C(=N\O)c1c(C)c2ccccc2n1C	x	x	>11	x	x	2%[25.5 µM]
CCOc1ccc(C2C(C#N)=C(N)SC(N)=C2C#N)c(OCC)c1	63%	10µM*	>57	3%	8%	0%
C=CCC1(c2ccccc2)Oc2ccccc2-c2nc3cc(Cl)c(Cl)cc3nc21 (stereo not drawn)	x	2%[11.4 µM]	x	3%[11.4 µM]	-5%[11.4 µM]	x
CC1CCC/C(=C\Nc2ccc3c(c2)OCO3)C1=O (stereo not drawn)	25µM*	-18%	i	5%	13%	10µM*
COc1ccc(CC(=O)OCC(=O)NC(=O)NC2CCCCC2)cc1	-5%	-14%	>57	27%	2%	0%
N#CC(C(=O)NCc1ccco1)c1nc2ccccc2nc1N1CCOCC1 (stereo not drawn)	4µM*	-11%	x	x	15%	1%
CCOC(=O)N1CCN(C(=O)C2CC(c3ccccc3OC)=NO2)CC1 (stereo not drawn)	-1%	1%	>57	-3%	5%	-1%
OC1CCC2Cc3ccccc3N=C12 (stereo not drawn)	x	0%[25.6 µM]	x	x	x	x
COc1cccc(C(=O)Nc2cccc(-c3nc4ncccc4o3)c2C)c1	14%	-2%	x	u	16µM*	0%
Cc1cc(C)c2nc(C(F)(F)F)nc(N3CC(C)OC(C)C3)c2c1 (stereo not drawn)	-9%	-7%	>57	u	25µM*	-2%
CC(=O)N[C@H]1C[C@@H]1c1ccccc1	x	x	>26	x	x	2%[25.5 µM]
[O-]/[N+](=N\O)c1ccccc1	13%	-26%	x	u	u	x
Cc1occc1-c1nnc(SCC(=O)Nc2ccccc2)n1Cc1ccccc1	0%	-9%	>57	u	u	1%
CN=C(NC#N)NCCSCc1csc(N=C(N)N)n1	u	1%[25.6 µM]	x	2%	14%	-3%
NC(N)=NCCC[C@H](NC(=O)CC1(CC(=O)N2CCN(C3c4ccccc4NC(=O)c4ccccc43)CC2)CCCC1)C(=O)NCCn1c(=O)n(-c2ccccc2)n(-c2ccccc2)c1=O (stereo partly drawn)	x	20µM*	x	-9%	-15%	x
N#Cc1c(/N=C/N2CCOCC2)sc2c1CCCCC2	2%	-7%	x	-6%	3%	13µM*
COc1ccc(N(CC(=O)Nc2cc(C)on2)S(=O)(=O)c2cc(C)ccc2C)cc1	3%	-14%	>57	25µM*	27%	0%
COc1ccc(-c2noc(-c3ccco3)n2)cc1OC	3%	-4%	i	3%	-8%	13µM*
COc1ccc(N(C)S(=O)(=O)c2ccc3c(c2)oc(=O)n3C)cc1	8%	11%	>57	2%	9%	1%
COc1cccc(C2C(C)CCC3C(=O)N(C)C(C(C)C)C(=O)N32)c1 (stereo not drawn)	x	23%[11.4 µM]	x	6%[11.4 µM]	-1%[11.4 µM]	x
O=C(O)c1ccc(NS(=O)(=O)/C=C/c2ccccc2)cc1O	-4%	-10%	i	0%	5%	-5%
COc1ccc(-c2coc3cc(O)ccc3c2=O)cc1	32µM*	3%[25.6 µM]	x	-5%	-11%	-14%[11.4 µM]
c1nc(NCCc2cnc[nH]2)c2[nH]cnc2n1	5%[11.4 µM]	10%[11.4 µM]	x	8%[11.4 µM]	-1%[11.4 µM]	2%[11.4 µM]
NC(=O)CSc1cn(CCNC(=O)c2cccs2)c2ccccc12	4%	-8%	x	32µM*	8%	2%
O=c1c2c3c(sc2n2cnnc2n1CCc1ccccc1)CCCC3	8%	-4%	x	48%	18%	3%
O=C(Nc1ccc(-c2cn3ccsc3n2)cc1)C1CCCC1	-1%	-3%	2.4*	-3%	4%	2.5µM*
CC(=O)N1CCC2(CC1)CCN(c1ccc(-c3ccccc3)cc1)CC2	13µM*	-23%	x	-17%	-7%	-3%[11.4 µM]
